From PubChem BioAssay AID1259240 (Keith Lab, Institute of Cancer Science, University of …, 2017)
Calls of active or inactive are those of the source. No stated cut-off is given here; in the data, active means fold change mostly below about -2 (no sharp cut-off); inactive means mostly above about -1.8.

Test: modulation of TERT promoter-driven luciferase – cell-based, luciferase reporter, human, primary screen (AID 1259240)
Conditions: A2780 TERT promoter luciferase reporter, 16 h; at 20 µM, fold versus average of vehicle-only wells

Fold change, active:
Cc1nc2cc(-c3ccccc3)nn2c(C)c1CCC(=O)NC(C)CCc1ccco1 (stereo not given) -2.05
O=C1N=C(N2CCOCC2)S/C1=C1\C(=O)N(Cc2ccccc2)c2ccccc21 -2.02
Cc1ccc(-c2noc(-c3ccccc3Cl)n2)cc1 -93.3

Fold change, inactive:
Cc1cc(NS(=O)(=O)c2ccc(NC(=O)[C@@H]3CCCC[C@@H]3C(=O)O)cc2)no1 -1.94
CC1CCN(c2nnc(NC(=O)Nc3ccc(F)cc3)s2)CC1 -1.1
NC(=O)c1sc2nc(C3CC3)cc(-c3ccc(Br)cc3)c2c1N -1.28
CCS(=O)(=O)N1CCN(Cc2c[nH]c3ccccc23)CC1 -1.08
CCCCNS(=O)(=O)c1ccc(C)c(-c2nnc3c4ccccc4c(C)nn23)c1 -1.28
Cc1ccc2oc(-c3ccccc3C(=O)O)cc(=O)c2c1 1.62
O=C(O)CCN1C(=O)c2ccccc2S1(=O)=O -1.2
CC(CC(=O)N1CCN(c2ccc([N+](=O)[O-])cc2)CC1)CC1=NS(=O)(=O)c2ccccc2N1 (stereo not given) -1.48
Cn1c2ccccc2c2cnn(CC(=O)N3CCN(c4ccccn4)CC3)c(=O)c21 -1.1
CC1(C)CC(=O)c2sc(NC(=O)c3ccccc3)nc2C1 -1.97
Fc1ccc(CNc2nnc(Cc3ccncc3)c3ccccc23)cc1 -1.53
CC(C)OCCCNC(=O)c1ccc(NC2=NC3CS(=O)(=O)CC3S2)cc1 (stereo not given) 1.22
CN(C)C(=O)Nc1ccc2snnc2c1 1.12
COc1cc(NC(=O)c2onc(C)c2Cl)cc(OC)c1OC 1.32
COc1cccc(-c2cc(N)n(S(=O)(=O)c3cccc4nsnc34)n2)c1 1.15
Cc1csc(NC(=O)C2CCCN(S(=O)(=O)c3c(C)[nH]c(=O)[nH]c3=O)C2)n1 (stereo not given) -1.1
NC(=O)C1CCN(C(=O)CCCc2nnc3n4nc(-c5ccccc5)nc4c4ccccc4n23)CC1 -1
CCC(CC)c1nnc(NC(=O)Cn2cnc3c2c(=O)n(C)c(=O)n3C)s1 -1.36
C=CCOc1ccc(-c2nc3s/c(=C\c4cccc(OC(C)=O)c4)c(=O)n3n2)cc1 1.2
O=C(CSc1nc(-c2ccco2)cc(C(F)(F)F)n1)N1CCc2ccccc21 -1.91
C=C1c2cc(CC)ccc2NC(=O)N1c1ccc(C)cc1 1.01
O=C(c1cncc(Br)c1)N1CCN(c2ccc(N3CCOCC3)nn2)CC1 1.24
CCOC(=O)C1CCCN(c2c(NCCCN3CCN(C)CC3)c(=O)c2=O)C1 (stereo not given) -1.03
Nc1cc(-c2ccccc2)nn1S(=O)(=O)c1ccc(Br)cc1 1.63
O=C(NC1CCCCCC1)C1CCC(CNc2c(NC3CCCCC3)c(=O)c2=O)CC1 (stereo not given) -1.28
CCCCN(CC)CCNS(=O)(=O)c1cccc2cccnc12 -1.21
O=S(=O)(Nc1cccc(C(F)(F)F)c1)c1cccc2cccnc12 -1.42
COC(=O)CSCc1nc2ccccc2[nH]c1=O -1.41
Cc1ccccc1-c1nc(CSCC(=O)O)c(C)o1 -1.01
O=C(CSc1nnc2ccc3ccccc3n12)Nc1ccc2c(c1)OCCO2 1.3
O=C(NCc1ccncc1)c1cc(-c2ccc3c(c2)OCO3)nc2ccccc12 -1.04
CCOC(=O)C1CCCN(c2c(N3CCC(C(N)=O)CC3)c(=O)c2=O)C1 (stereo not given) -1.23
CCOC(=O)Cn1c(=O)oc2cc(S(=O)(=O)NC3CCN(C(=O)OCC)CC3)ccc21 1.58
O=C(CC1(CC2=NS(=O)(=O)c3ccccc3N2)CCCC1)NCc1ccccc1 -1.27

outcome, inactive:
CCn1c(SCC(=O)Nc2nnc(C)s2)nnc1-c1c[nH]c2ccccc12
Cc1ccc(N2CC(O)=C(c3nc4ccccc4c(=O)[nH]3)C2=N)cc1C
CC1=C(C(=O)Nc2ccccc2)C(c2ccccn2)n2nc(CCCO)nc2N1 (stereo not given)
